Compounds without any hit were thinned out: in the full panel of roughly 83,000, 20% have a hit.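 Percent growth is the endpoint: 0 to 100 indicates growth inhibition (40 means 60% inhibition), 0 means no net growth, and negative values indicate cell death.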 Values without a mark were called inactive. Activity calls are given as the source filed them. Rule for the calls: active = growth percent below 10; inactive = the rest.
System: SF-268 CNS
Assay: NCI-60 one-dose screen, 48 h (100 = growth as untreated, 0 = no growth, -100 = all killed)
Details: 10 µM

| SMILES | growth |
| --- | --- |
| COc1ccc2oc(=O)cc(C(c3ccc[nH]3)c3ccc[nH]3)c2c1 | 18.7% |
| CCCN(CCC)CCCNC(=O)c1cc2c(-c3ccc(OC)c(OC)c3)nn(C)c2s1 | 14.5% |
| N#Cc1c(-c2ccccc2)nc(SCC(=O)N2CCOCC2)[nH]c1=O | 104% |
| COc1ccc(NC(=O)c2sc3nc4c(cc3c2N)C(O)CCC4)cc1 (stereo not drawn) | 99.7% |
| COc1cccc2c1O/C(=C\c1ccc([N+](=O)[O-])s1)C2=O | 12.5% |
| N#Cc1cnc2ccc(NCc3cnc[nH]3)cc2c1Nc1ccc(F)c(Cl)c1 | 63.2% |
| O=C1/C(=C/c2ccc(O)cc2)Oc2ccc(Cl)cc21 | 93% |
| Cc1ccc([P+](Cc2ccccc2)(c2ccccc2)c2ccccc2)cc1 | 28.4% |
| CCOC(=O)c1c(C)n(-c2ccc(Cl)cc2)c2ccc(OC(=O)/C=C/c3ccccc3)cc12 | 94.1% |
| O=C(O)CCCN1C(=O)NC2(C1=O)c1ccccc1-c1ccccc12 | 95.3% |
| Cc1cc(C)c2nc(C)c(C)[n+]([O-])c2c1 | 106% |
| CCOC(=O)c1sc(Nc2ncccn2)nc1-c1ccccn1 | 80.6% |
| COc1ccc(-c2[nH]ncc2/C=C/c2cc(C(F)(F)F)[nH]c(=O)n2)cc1 | 97.5% |
| COc1ccc(-c2nc(-c3nc4ccc(C)cc4[nH]3)c3ccccn23)cc1 | 45% |
| CC(Oc1ccc(Cl)cc1)c1ccccc1 (stereo not drawn) | 104% |
| CCCCCCCCCCN=C(c1ccc(N(C)C)cc1)c1ccc(N(C)C)cc1 | 57.5% |
| c1ccc(COCC[P+](c2ccccc2)(c2ccccc2)c2ccccc2)cc1 | 15.4% |
| COCCOC(=O)NC(=O)Nc1ccc(/C(=N/O)c2ccc(Cl)cc2)cc1 | 43.2% |
| O=C(O)c1ccc(CNc2ccc(C(=O)CCl)cc2)cc1 | 109% |

| SMILES | growth |
| --- | --- |
| CC(C)C[C@H](NC(=O)CCn1ccc2ccccc2c1=O)B(O)O | 69.9% |
| COc1cc(CSc2nc3ccc(Cl)cc3c(=O)n2Cc2ccccc2)cc(OC)c1OC | 41% |
| c1ccc(CNc2nc(Nc3ccc(-c4nc5ccccc5[nH]4)cc3)c3cn[nH]c3n2)cc1 | 22.1% |
| CCCCCCCCCCCC(=O)NCCCN(C)C | 96.2% |
| CCCc1c(C)nc2scc(-c3ccc(Cl)cc3)n2c1=O | 98.3% |
| COc1ccc(/C=C2\SC(=S)N(CCCN3CCOCC3)C2=O)c(OC)c1 | 104% |
| CCCCN(CCCC)c1ccc(C(=NC(C)CCCN(CC)CC)c2ccc(N(C)C)cc2)cc1 (stereo not drawn) | -43.4% (active) |
| CCN(CC)CCOC(=O)c1ccc(N=Nc2ccc(O)c(OC)c2)cc1 | 94.7% |
| CCc1ccc(-c2nnc(COc3ccc(-c4nc5ccc(C)cc5[nH]4)cc3OC)o2)cc1 | 55.6% |
| COc1cc(-c2nc3ccc(C)cc3[nH]2)ccc1OCc1nnc(-c2ccc(CC(C)C)cc2)o1 | 105% |
| O=C(Nc1cccc(F)c1)Nc1cccc(Cl)c1 | 80.4% |
| CCCCOCCOCCOCc1cc2c(cc1Br)OCO2 | 103% |
| CC(C)(C)c1ccc(OCCCCCCN2CCNCC2)cc1 | 78.2% |
| O/N=C1\CCC2CCCCC2C1 (stereo not drawn) | 103% |
| O=c1cc(CSc2nnc(-c3ccccc3)n2-c2ccc(F)cc2)c2ccc3ccccc3c2o1 | 93.8% |
| CC(C)C[C@H](NC(=O)Cn1ccc2ccccc2c1=O)B(O)O | 79.6% |
| COc1ccc(-c2nc(-c3nc4ccc(OC)cc4[nH]3)c3ccccn23)cc1 | 57.5% |
| CCn1nc(-c2ccccn2)c2cccnc2c1=S | 94.8% |
| CNC(=O)c1cc(Oc2ccc(NC(=O)Nc3ccc(Cl)c(OC(C)C)c3)c(F)c2)ccn1 | 58.3% |
